# From PubChem BioAssay
# VDR inh: vitamin D3 receptor (human) inhibition | P11473 | VDR-SRC2-3 peptide fluorescence polarization, 2 h | Potency, µM, inactives show max response, negative = inhibition, actives largely listed as inhibitors | hit rate 0.93% among 400,000; also: potency is read from the fitted curve at half-maximal effect; % is scaled to controls: 0 for no effect and ±100 for the full control effect
# Target sequence (P11473 whole entry, looked up): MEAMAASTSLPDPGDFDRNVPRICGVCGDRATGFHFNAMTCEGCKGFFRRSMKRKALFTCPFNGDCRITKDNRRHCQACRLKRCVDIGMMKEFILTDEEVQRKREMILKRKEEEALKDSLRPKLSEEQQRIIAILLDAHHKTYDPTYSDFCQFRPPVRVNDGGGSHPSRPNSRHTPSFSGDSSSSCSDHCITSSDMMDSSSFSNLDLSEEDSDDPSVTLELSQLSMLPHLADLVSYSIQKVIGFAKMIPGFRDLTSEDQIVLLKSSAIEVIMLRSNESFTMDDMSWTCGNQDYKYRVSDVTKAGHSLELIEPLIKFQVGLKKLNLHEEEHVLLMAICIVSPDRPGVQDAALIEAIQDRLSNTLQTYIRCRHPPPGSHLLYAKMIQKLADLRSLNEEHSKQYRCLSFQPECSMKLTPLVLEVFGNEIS
#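 Fluorescence polarization assay of small-molecule disruption of VDR binding to coregulator peptide SRC2-3. Compounds and controls pin-transferred, then read after 2 h incubation at ambient room temperature.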
# HttQ103 aggreg: reduces HttQ103-GFP aggregates in PC12 cells; PC12 HttQ103-GFP aggregates, Acumen cytometry, 40 h; Potency, µM (doses to about 46.1 µM), for the others: at the top dose activity change, negative = inhibition, hits mostly inhibitors; hit rate 1.1% among 220,000; also: potency is read from the fitted curve at half-maximal effect; % is scaled to controls: 0 for no effect and ±100 for the full control effect; nearly all actives have a fitted effect of over 60% in size
#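 Multiplexed with ATP-based cell death, this channel scores GFP aggregates in PC12 cells expressing inducible HTTex1-Q103-GFP. Induction used 100 nM tebufenozide; compounds were tested in concentration series.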
# GoLoco inh red: RGS12 GoLoco-Gai1 interaction inhibition; AID 880; Potency, µM (series often up to 61.6 µM), for inactives: top-dose activity, negative = inhibition, actives largely listed as inhibitors; hit rate 0.44% among 230,000; P63096; Gai1:RGS12 GoLoco peptide FP, rhodamine, 10 min; active = well fitted inhibition curve with a large enough effect, not every such curve was filed as active; inactive = no such curve, though single readings can be large or run the other way; also: potency is read from the fitted curve at half-maximal effect; % is scaled to controls: 0 for no effect and ±100 for the full control effect; nearly all actives have a fitted effect of over 30% in size
# KDM4E inh: inhibitors of human JMJD2E histone demethylase; JMJD2E catalytic domain, FDH-coupled NADH fluorescence (FDH is formaldehyde dehydrogenase); Potency, µM (titrated, usually from 57.1 µM), for inactives: at the top dose activity change, negative = inhibition, usual class: inhibitors; hit rate 1.6% among 230,000; AID 2147; active = well fitted inhibition curve with a large enough effect, not every such curve was filed as active; inconclusive = small, poorly fitted or top-dose-only effect, or another doubt; inactive = no such curve, though single readings can be large or run the other way;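 also: potency is read from the fitted curve at half-maximal effect; 0% = wells with enzyme and -100% = buffer wells without enzyme; nearly all actives have a fitted effect of over 50% in size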
# Target sequence (B2RXH2 1-337 limits assumed): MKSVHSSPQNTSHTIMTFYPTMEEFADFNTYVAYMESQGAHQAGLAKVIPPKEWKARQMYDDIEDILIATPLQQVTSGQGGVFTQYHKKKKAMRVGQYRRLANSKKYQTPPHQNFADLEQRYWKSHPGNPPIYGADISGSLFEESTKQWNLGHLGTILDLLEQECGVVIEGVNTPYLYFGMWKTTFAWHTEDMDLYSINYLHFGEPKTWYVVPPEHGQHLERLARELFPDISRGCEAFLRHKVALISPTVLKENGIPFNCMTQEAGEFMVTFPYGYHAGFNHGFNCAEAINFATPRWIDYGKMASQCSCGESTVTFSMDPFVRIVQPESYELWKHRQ
# FBPA coupling cs: coupling enzyme interference in Giardia aldolase counter-screen | AID 2472 | hit rate 0.67% among 290,000 | coupling enzyme system counterscreen, AmpLite Red fluorescence | activity change, negative = inhibition, % at 58.2 µM, hits read low; in the data active = activity change below about -30%; also: % is scaled to controls: 0 for no effect and ±100 for the full control effect
#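 Coupling enzymes only (glyceraldehyde-3-phosphate) + compound, at 57.5 uM final, 10 min RT; add substrate/coupling/AmpLite Red mix, 20 min RT; fluorescence ex 525/em 598 nm. Actives flag coupling-system interference.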
# HTT cytoprotect: protects HTT-Q103 PC12 cells, measured by ATP. PC12 HTT-Q103 induced, cytoprotection, ATP luminescence, 40 h. Potency, µM (top dose mostly 56.4 µM), for inactives: cytoprotection (ATP increase), usual class: activators. hit rate 0.14% among 230,000. AID 1471; also: potency is read from the fitted curve at half-maximal effect; % of control where 0% means no effect; nearly all actives have a fitted effect of over 45% in size
#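 Rat PC12, Q103 Htt exon1-GFP fusion, ecdysone promoter; tebufenozide inducer 100 nM final; compound titration; qHTS, 1500 cells/well; ATPlite luminescent read.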
# An asterisk follows results filed as active; ? = inconclusive; nt = no result shown; ! = not confirmed by another sample; [ ] = remark or other dose. Rows were chosen to be rich in hits. Some 2.3% of all compounds tested hit in one or more screens of this group. Unless noted, calls follow the shape of the dose curve; as a rule, active = well fitted curve in the direction sought with a large enough effect; inconclusive = small, poorly fitted or top-dose-only effect, or another doubt; inactive = no such curve, though single readings can be large; an effect the other way counts as inactive or inconclusive.
SMILES,VDR inh,HttQ103 aggreg,GoLoco inh red,KDM4E inh,FBPA coupling cs,HTT cytoprotect
OCCN1CCN(c2ncnc3ccc(Br)cc23)CC1,7.8%,4.47µM*,-3.1%,5.0%,-3.5,12.6%
CC(=O)C(C(C)=O)c1c(Cl)c(O)c(O)c2c(C(=O)c3ccccc3)coc12,?,?,-25.1%,15.8µM*,-12.3,-21.7%
CCc1ccc2c(O)c3c(cc2c1C(=O)OC)C(=O)c1c(O)ccc(O)c1C3=O,?,nt,37.9%,2.82µM*,-16.8,-71.3%
O=C(O)CCn1cc(/C=C/C(=O)c2ccc(Cl)cc2)c(-c2ccc(Br)cc2)n1,39.8µM*,?,nt,-6.9%,10.7,-7.0%[10 µM]
CC(=O)Nc1ccc(SCCN2CCN(CC(C)C)CCC2=O)cc1,50.1µM*,nt,nt,nt,3.2,nt
O=C(Nc1ccc(N2CCCCC2)c(Cl)c1)c1ccc(N2CCOCC2)c([N+](=O)[O-])c1,34.8%,11.2µM*,7.7%,-1.7%,-4.5,-32.6%
COc1cc2c(cc1OC)n(Cc1cccc(C(F)(F)F)c1)c(=O)n1nc(-c3ccccc3)nc21,7.0%,nt,nt,nt,nt,nt
CN(CC(=O)Nc1ccccc1C(F)(F)F)C(=O)c1ccc(-c2ccc(Cl)cc2)o1,-6.3%,nt,nt,nt,nt,nt
COc1ccccc1/C=C/C=N/n1c(-c2n[nH]c3c2CCC3)n[nH]c1=S,-7.1%,3.2%[9.22 µM],8.4%,?,1.0,-2.9%[10 µM]
COc1ccc(CNC(=O)c2cc3sccc3n2Cc2ccc(F)cc2)cc1,-6.8%,nt,nt,nt,nt,nt
N#C/C(=C/c1ccc(Sc2nc3ccccc3[nH]2)o1)c1cccc(F)c1,11.1%,?,39.2%,3.7%,-6.5,0.9%
O=C(NC1=C(Nc2ccc(Cl)cc2)C(=O)c2ccccc2C1=O)c1ccccc1,-8.6%,?,-10.9%,?,-30.3*,7.2%[10 µM]
Nc1c(Cl)ncnc1N/N=C/c1ccccn1,-21.4%,?,-5.5%,20µM*,-7.7,36.1%[0.074 µM]
COc1ccc(Cc2nnc(SCc3ccc([N+](=O)[O-])cc3)o2)cc1,-6.2%,7.08µM*,-0.4%,1.1%,4.0,nt
CCOc1ccc(-n2c(=O)c3c4c(sc3n(CC(=O)NC(C)CC)c2=O)CCC4)cc1 (centres undefined),7.8%,nt,nt,nt,nt,nt
CC(=O)Oc1ccc(N2C(=O)C3C(C2=O)C2(C)C=CC3(C)O2)cc1 (centres undefined),nt,?,-24.2%,-3.4%,-2.7,-76.3%
COc1ccc(C2(C)NC(=O)NC2=O)cc1OC (centres undefined),-2.4%,nt,nt,nt,4.1,nt
COc1cc(NC(=O)Cn2c(=O)nc(-c3ccccc3F)c3cc(Cl)ccc32)cc(OC)c1,3.3%,nt,nt,nt,nt,nt
Cc1cc(C)n(CC(=O)Nc2ccc3c(c2)OCO3)c(=O)c1C#N,-10.3%,nt,nt,nt,nt,nt
O=C(Nc1ccc(N2CCOCC2)cc1)c1ccc(Cl)c(S(=O)(=O)N2CCCC2)c1,-24.9%,nt,nt,nt,nt,nt
COC(=O)C(CC(C)C)NS(=O)(=O)c1ccccc1Br (centres undefined),-11.9%,nt,nt,nt,-4.4,nt
O=C1C(=O)N(CNc2cccnc2)c2ccccc21,-13.8%,9.2%,1.2%,1.1%,-36.7*,6.0%[10 µM]
CCOc1ccc(N2C(=O)CS(=O)(=O)C23C(=O)N(Cc2cccc(Cl)c2)c2ccccc23)cc1 (centres undefined),4.8%,nt,nt,nt,nt,nt
CN1CCN(CC(=O)n2c3c(c4ccccc42)CCCC3)CC1,7.6%,10.5%,6.2%,-2.7%,-46.8*,-3.5%
CSc1ccccc1C(=O)C1CCCN(C(=O)CCc2cccnc2)C1 (centres undefined),-13.2%,4.8%[9.22 µM],15.4%,4.3%,6.8,14.8%[10 µM]
SMILES,VDR inh,HttQ103 aggreg,GoLoco inh red,KDM4E inh,FBPA coupling cs,HTT cytoprotect
CC1CCCN(c2ccc(C(=O)Nc3cccnc3)cc2[N+](=O)[O-])C1 (centres undefined),-3.5%,-15.2%,4.5%,4.9%,-1.2,-12.6%
CCOC(=O)C1=C(CS(=O)(=O)c2ccccc2)NC(=O)NC1c1cc(OC)c(O)c(OC)c1 (centres undefined),-2.4%,nt,nt,nt,-0.1,nt
COc1ccc(-c2cc(C3C4C=CCC(C)C4C(=O)N3Cc3ccccc3)ccc2F)cc1OC (centres undefined),-4.0%,nt,nt,nt,-1.1,nt
COc1cc([N+](=O)[O-])cc(/C=N/NC(=O)C(O)(c2ccccc2)c2ccccc2)c1O,14.3%,nt,nt,nt,-0.5,nt
OC(CNc1ccccc1)COc1ccc(OCC(O)CNc2ccccc2)cc1 (centres undefined),2.7%,11.2µM*,1.4%,-3.2%,-1.6,-74.7%
N#CC1=C(N)NC(SCc2ccc(F)cc2)=C(C#N)C12CCCCC2,2.4%,12.6µM*,-1.9%,3.1%,1.2,-48.1%
CCNc1nc(NCC)n2c(SCC(=O)Nc3ccc(CC)cc3)nnc2n1,50.1µM*,nt,nt,nt,nt,nt
COC(=O)c1sc(NC(=O)c2cc(-c3ccccc3)nc3ccccc23)c(C#N)c1C,?,2.24µM*,-1.1%,-1.4%,-73.3*,-44.3%
CCCCn1c(SCC(=O)Nc2cccc(OC)c2)nc2ccc(N3CCOCC3)cc2c1=O,-8.8%,13.1%,7.9%,?,-32.5*,-15.7%
O=S(=O)(NC1CC(NS(=O)(=O)OCC(Cl)(Cl)Cl)C2CCCCC12)OCC(Cl)(Cl)Cl (centres undefined),-19.1%,nt,nt,nt,0.5,nt
CN1CCN(C2=C(Cl)C(=O)C(c3cnc(N4CCCCC4)s3)=C(Cl)C2=O)CC1,50.1µM*,5.5%,4.9%,2.6%,-3.3,42.3%[10 µM]
O=C(/C=C/c1ccccc1)c1ccccn1,39.8µM*,5.3%,1.2%,?,-5.0,-0.2%
CNC1C(O)C2OC3OC(C)CC(=O)[C@@]3(O)O[C@H]2[C@H](NC)C1O (some centres undefined),6.4%,nt,0.9%,3.6%,1.7,nt
Brc1ccccc1-c1nnc2sc(-c3ccc4c(c3)OCCO4)nn12,9.3%,25.1µM*,1.7%,?,2.3,-72.1%
COc1ccccc1CNC(=O)c1cc2sccc2n1Cc1ccc(F)cc1,89.1µM*,nt,nt,nt,nt,nt
C=CCC(C)(O)C(=O)OCC (centres undefined),0.8%,nt,-1.8%,-6.8%,2.3,23.1%
COc1ccc(/C=C/C(=O)c2ccc(C)s2)cc1,31.6µM*,nt,2.5%,?,-1.9,2.9%[1.9 µM]
CCCc1nc(SCC(=O)c2ccc(F)cc2)c2ccccc2n1,89.1µM*,9.7%,5.0%,-2.1%,-0.7,?
CC(=O)N1CCN(c2ccc(NC(=O)c3ccc(OCc4ccccc4)cc3)cc2)CC1,28.2µM*,-0.5%[9.22 µM],5.5%,?,-0.9,-8.4%
COC(=O)N1CC=CC1(C)C(=O)NCC1CC1 (centres undefined),nt,nt,-2.0%,-3.4%,4.2,12.6µM*
C[N+](C)(C)CCOC(=O)C1(c2ccccc2)CCCC1,-8.6%,0.5%,7.08µM*,-8.1%,1.1,-3.5%
COc1ccc2c(c1)OC/C(=C/c1ccc(OC)c(OC)c1)C2=O,22.4µM*,nt,3.8%,-24.4%,0.4,nt
O=C(Cc1ccc(Cl)cc1Cl)Nc1cccc(S(=O)(=O)Nc2ccccc2F)c1,?,6.8%,-8.1%,-11.9%,2.4,21.2%[10 µM]
Cc1ccc(NC(=O)Cn2c(=O)n(CCCCCC(=O)NCc3ccc(F)cc3)c(=O)c3sccc32)cc1C,80.5%,nt,nt,nt,nt,nt
